PubChem BioAssay (NCATS)
Inconclusive results are not listed. Active and inactive are the calls of the source. Unless noted, calls follow the shape of the dose curve; as a rule, active = well fitted curve in the direction sought with a large enough effect; inconclusive = small, poorly fitted or top-dose-only effect, or another doubt; inactive = no such curve, though single readings can be large; an effect the other way counts as inactive or inconclusive.

Key:
[1] = Confirmation and Secondary Assay for Modulators of Hemoglobin Beta Chain Splicing at IVS2 654 locus (AID 910);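 also: HeLa cells stably carrying EGFP split by mutant beta-globin IVS2-654 intron; per-well total GFP intensity by laser scanning cytometry after 2-day treatment; % of control where 0% means no effect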
Method in brief: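 Readout: per-well total peak green fluorescence (488 nm ex, 500–520 nm em) from objects 5–250 µm, reflecting correct splicing of an EGFP-654 reporter. Compounds were applied for 2 days at 37 °C to overnight-plated HeLa EGFP-654 cells; controls were DMSO and 500 nM IVS2-654 PNA.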

[2] = Confirmation and Secondary Assay for Modulators of Hemoglobin Beta Chain Splicing at IVS2 705 locus (AID 930);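 also: HeLa cells stably expressing the EGFP-705 splicing reporter; GFP fluorescence per well restored by corrected splicing of the IVS2-705 intron in EGFP; % of control where 0% means no effect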
Method in brief: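 Fluorescence gain (488 nm laser, 500-520 nm PMT) reflects restored correct splicing of a mutant IVS2-705 intron inside EGFP in stably transfected HeLa cells after 2-day compound treatment.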

[3] = qHTS Assay for Lipid Storage Modulators (AID 1519; calls by dose curve; as to activity change, negative = inhibition: % is scaled to controls: 0 for no effect and ±100 for the full control effect); conditions: Drosophila S3 cells, BODIPY lipid droplet/cell ratio, laser cytometry, cells loaded with oleic acid
Method in brief: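 Cells seeded at 5,000 per well were treated with compounds over a concentration series and loaded with oleic acid (400 uM, as added). Lipid droplet fluorescence (488 nm excitation, 500-530 nm channel) was read by laser-scanning cytometry and normalized to 20 uM Triacsin C.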

[4] = target: Ubiquitin carboxyl-terminal hydrolase 1 (Homo sapiens) (UniProt O94782); assay: Inhibitors of USP1/UAF1: Pilot qHTS (AID 504865);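 also: rhodamine fluorescence freed from ubiquitin-rhodamine substrate followed over time; top concentration of the series differs between compounds; % is scaled to controls: 0 for no effect and ±100 for the full control effect; nearly all actives have a fitted effect of over 35% in size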
Sequence of Ubiquitin carboxyl-terminal hydrolase 1 (Homo sapiens) (O94782 whole entry, looked up): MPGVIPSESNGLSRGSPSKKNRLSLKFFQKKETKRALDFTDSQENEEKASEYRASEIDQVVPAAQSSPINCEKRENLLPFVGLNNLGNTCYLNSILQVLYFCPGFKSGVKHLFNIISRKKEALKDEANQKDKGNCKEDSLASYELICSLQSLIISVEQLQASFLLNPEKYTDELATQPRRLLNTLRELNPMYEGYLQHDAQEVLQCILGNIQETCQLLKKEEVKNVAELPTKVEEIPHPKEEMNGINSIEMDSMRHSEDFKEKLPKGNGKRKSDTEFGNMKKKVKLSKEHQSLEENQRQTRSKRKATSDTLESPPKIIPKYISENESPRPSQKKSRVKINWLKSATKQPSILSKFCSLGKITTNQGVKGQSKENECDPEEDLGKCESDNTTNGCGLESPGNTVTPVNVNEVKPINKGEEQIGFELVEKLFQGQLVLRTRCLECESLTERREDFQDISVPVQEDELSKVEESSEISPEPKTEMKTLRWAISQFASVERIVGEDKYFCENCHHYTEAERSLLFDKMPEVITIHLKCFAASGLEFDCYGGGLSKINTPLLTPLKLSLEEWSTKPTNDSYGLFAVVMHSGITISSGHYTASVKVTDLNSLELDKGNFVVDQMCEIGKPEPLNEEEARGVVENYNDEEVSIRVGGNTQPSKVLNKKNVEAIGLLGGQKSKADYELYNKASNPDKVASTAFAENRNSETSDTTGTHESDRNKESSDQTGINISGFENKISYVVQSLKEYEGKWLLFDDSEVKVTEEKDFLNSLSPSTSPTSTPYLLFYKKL
Method in brief: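 Deubiquitinase activity followed as kinetic rhodamine fluorescence release from 150 nM Ub-Rho. 1 nM USP1/UAF1 with compound, after 15 min room-temperature preincubation, in HEPES pH 7.8 buffer containing TCEP, EDTA, BSA and Tween-20.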

[5] = target: Luciferin 4-monooxygenase (Photinus pyralis) (UniProt P08659); assay: Biochemical firefly luciferase enzyme assay for NPC (AID 624030);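 also: purified P. pyralis luciferase at 10 nM with luciferin and ATP substrate; 0% = DMSO and -100% = full luciferase inhibition by PTC124 control; nearly all actives have a fitted effect of over 70% in size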
Sequence of Luciferin 4-monooxygenase (Photinus pyralis) (P08659 whole entry, looked up): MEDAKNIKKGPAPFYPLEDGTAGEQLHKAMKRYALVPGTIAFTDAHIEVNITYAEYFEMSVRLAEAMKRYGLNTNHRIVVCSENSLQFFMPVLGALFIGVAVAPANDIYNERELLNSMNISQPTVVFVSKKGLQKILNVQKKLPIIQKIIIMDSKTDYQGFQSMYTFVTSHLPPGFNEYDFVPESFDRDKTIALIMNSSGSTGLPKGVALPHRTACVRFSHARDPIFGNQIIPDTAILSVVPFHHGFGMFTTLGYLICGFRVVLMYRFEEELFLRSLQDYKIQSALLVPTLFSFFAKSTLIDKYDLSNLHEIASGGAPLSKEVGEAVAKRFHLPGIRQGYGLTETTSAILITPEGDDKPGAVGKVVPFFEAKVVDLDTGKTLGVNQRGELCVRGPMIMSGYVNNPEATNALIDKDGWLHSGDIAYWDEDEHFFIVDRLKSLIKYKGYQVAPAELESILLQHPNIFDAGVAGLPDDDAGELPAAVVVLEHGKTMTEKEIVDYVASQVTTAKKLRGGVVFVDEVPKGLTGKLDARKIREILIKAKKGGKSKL
Method in brief: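 Direct inhibition of firefly luciferase enzyme (10 nM final, 50 mM Tris Acetate) assessed by luminescence within 5 minutes. Percent activity scaled between DMSO and PTC124 positive control, with concentration-effect curves classified by fit quality and response.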

[6] = S16 Schwann cell PMP22 intronic element firefly luciferase assay (AID 624032);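 also: plate controls were DMSO for no effect and PTC124 positive control mean for full effect; nearly all actives have a fitted effect of over 30% in size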
Method in brief: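 Luciferase reporter of PMP22 intronic-element expression in stably transfected S16 rat Schwann cells, read by ONE-Glo luminescence after 24 h compound exposure at 37 C. Activity scaled between DMSO (0%) and positive-control PTC124; concentration-effect curves quality-classified.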

[7] = Primary qHTS for inhibitors of SARS-S pseudo-typed particle cell entry (AID 1479145; calls by dose curve; also: potency is read from the fitted curve at half-maximal effect; nearly all actives have a fitted effect of over 45% in size); conditions: outcome: dose series up to 57.1 µM unless noted
[8] = Primary qHTS for inhibitors of MERS-S pseudo-typed particle cell entry (AID 1479149; calls by dose curve; also: % is scaled to controls: 0 for no effect and ±100 for the full control effect; nearly all actives have a fitted effect of over 60% in size); conditions: outcome: dose series up to 57.1 µM unless noted
[9] = Primary qHTS to identify inhibitors of SARS-CoV-2 cell entry (AID 1645846; calls by dose curve; also: nearly all actives have a fitted effect of over 45% in size); conditions: SARS-CoV-2 pseudovirus cell entry assay, luminescence; activity change, negative = inhibition: at 57.1 µM (top of the series) unless noted
Method in brief: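 Entry measured by luciferase signal 48 h after adding SARS-CoV-2-S pseudotyped MLV particles to HEK293-ACE2 cells preincubated 1 h with compounds. Normalisation: bald particles and spike particles.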

[10] = NCATS anti-infectives library activity on HEK293 viability as a counter-qHTS vs the C. elegans viability qHTS (AID 1745854); also: potency is read from the fitted curve at half-maximal effect
Method in brief: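 HEK293 cells, 1500 per well, exposed 24 hr at 37C in 5% CO2 to compounds in a 1:5 titration, up to 41.7 uM final. Viability read as CellTiter-Glo luminescence after 10 min at room temperature.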

[11] = NCATS anti-infectives library activity on the primary C. elegans qHTS viability assay (AID 1745855; calls by dose curve; also: potency is read from the fitted curve at half-maximal effect)
Method in brief: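 Viability is taken from GFP fluorescence of PE254-GFP-FLuc C. elegans imaged by laser cytometry over 7 days. Ten L1 worms per well grow at 21 °C on TOP10 E. coli capsules with titrated compound; levamisole marks toxicity.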

[12] = target: Glutathione peroxidase 1 (Homo sapiens) (UniProt P07203); assay: Primary qHTS Assay for Inhibitors of Recombinant Selenoprotein Glutathione Peroxidase 1 (GPX1) (AID 1845191); also: nearly all actives have a fitted effect of over 65% in size
Sequence of Glutathione peroxidase 1 (Homo sapiens) (P07203 whole entry, looked up): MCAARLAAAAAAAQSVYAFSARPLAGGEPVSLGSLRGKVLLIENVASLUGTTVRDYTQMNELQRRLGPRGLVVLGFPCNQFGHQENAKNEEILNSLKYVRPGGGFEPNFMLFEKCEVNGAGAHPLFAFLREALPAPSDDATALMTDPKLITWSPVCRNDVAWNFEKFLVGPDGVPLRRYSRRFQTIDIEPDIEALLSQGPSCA
Method in brief: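 10 nM GPX1 + cpd, 30 min RT; start w/ 1 mM GSH, 0.5 mM cumene hydroperoxide, 0.5 mM NADPH, 100 nM GR, 0.01% BSA; buffer 50 mM Tris-HCl pH 7.5, 2 mM EDTA, 150 mM NaCl; Fl 340/450, 0 & 15 min.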

[13] = qHTS profiling for inhibitors of Plasmodium falciparum proliferation (AID 504749); also: nearly all actives have a fitted effect of over 60% in size; also: potency is read from the fitted curve at half-maximal effect;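 as to activity, negative = inhibition: 0% = DMSO vehicle and full inhibition = artemisinin control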; conditions: P. falciparum in erythrocytes, SYBR Green DNA, 72 h, at 28.7 µM (top of the series)
Method in brief: (§1)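 Three-day growth assay of blood-stage parasites in erythrocytes (0.3% parasitemia, 2.5% hematocrit) at 37 C, 5% CO2, quantified by SYBR Green DNA staining after overnight detergent lysis.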

7G8 = assay: as above; conditions: P. falciparum in erythrocytes, SYBR Green DNA, 72 h; series mostly up to 12.8 µM
Method in brief: as §1

AA1029 = assay: as above; conditions: P. falciparum in erythrocytes, SYBR Green DNA, 72 h; series mostly up to 28.7 µM
Method in brief: as §1

AS120 = assay: as above; conditions: P. falciparum in erythrocytes, SYBR Green DNA, 72 h; series mostly up to 28.7 µM
Method in brief: as §1

ATS95 = assay: as above; conditions: P. falciparum in erythrocytes, SYBR Green DNA, 72 h; series mostly up to 28.7 µM
Method in brief: as §1

C2A = assay: as above; conditions: P. falciparum in erythrocytes, SYBR Green DNA, 72 h; series mostly up to 28.7 µM
Method in brief: as §1

CP185 = assay: as above; conditions: P. falciparum in erythrocytes, SYBR Green DNA, 72 h; series mostly up to 28.7 µM
Method in brief: as §1

CP192 = assay: as above; conditions: P. falciparum in erythrocytes, SYBR Green DNA, 72 h; series mostly up to 28.7 µM
Method in brief: as §1

CP201 = assay: as above; conditions: P. falciparum in erythrocytes, SYBR Green DNA, 72 h; series mostly up to 28.7 µM
Method in brief: as §1

CP203 = assay: as above; conditions: P. falciparum in erythrocytes, SYBR Green DNA, 72 h; series mostly up to 28.7 µM
Method in brief: as §1

CP211 = assay: as above; conditions: P. falciparum in erythrocytes, SYBR Green DNA, 72 h; series mostly up to 28.7 µM
Method in brief: as §1

CP215 = assay: as above; conditions: P. falciparum in erythrocytes, SYBR Green DNA, 72 h; series mostly up to 28.7 µM
Method in brief: as §1

CP217 = assay: as above; conditions: P. falciparum in erythrocytes, SYBR Green DNA, 72 h; series mostly up to 28.7 µM
Method in brief: as §1

CP238 = assay: as above; conditions: P. falciparum in erythrocytes, SYBR Green DNA, 72 h; series mostly up to 28.7 µM
Method in brief: as §1

CC(=O)OC1C[C@H](O[C@@H]2C(O)C[C@H](O[C@@H]3C(O)C[C@@H](OC4CC[C@]5(C)C(CCC6C5CC(O)[C@@]5(C)C(C7=CC(=O)OC7)CC[C@@]65O)C4)OC3C)OC2C)O[C@H](C)[C@H]1O[C@H]1OC(CO)C(O)C(O)C1O (some centres undefined)
inactive: Potency [1] | Potency [2] | activity change, negative = inhibition ([3]; at 57.5 µM (top of the series)) 1.49% | Potency [4] | Potency [5] | Potency [6] | Potency [8] | Potency [12] | activity, negative = inhibition ([13]; parasite line A) -17.9% | activity, negative = inhibition ([13]; parasite line B) 17.8% | Potency (AA1029) | Potency (AS120) | Potency (ATS95) | Potency (C2A) | Potency (CP185) | Potency (CP192) | Potency (CP201) | Potency (CP203) | Potency (CP211) | Potency (CP215) | Potency (CP217) | Potency (CP238)
-96.3%: activity change, negative = inhibition [9]
20.6%: max response ([3]; measured here: cell count channel max response)
active: Potency [7] 0.794 µM | Potency [10] 0.199 µM | Potency [11] 8.16 µM | Potency (7G8) 8.91 µM
24.4%: max response ([3]; measured here: lipid channel max response)
